In PubChem BioAssay (EPA / NIEHS):
Results filed as inconclusive are left out. Activity calls are given as the source filed them. Rule for the calls, unless noted: active = hit-call score of the fitted dose curve at least 0.9, where 1 is the maximum; inconclusive = response in the unintended direction; inactive = score below 0.9. Peptide text beside a SMILES is read from it.

Experiments:
[1] = molecular target: human RAR-related Orphan Receptor beta (RORb), RORB (gene 6096) (UniProt Q92753); test: ATG_RORb_TRANS: Attagene TRANS-FACTORIAL HepG2 Assay for human RAR-related Orphan Receptor beta (RORb) (AID 2283010)
Procedure, shortened: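 HepG2 cells were transiently transfected with multiplexed GAL4-UAS reporter units expressing chimeric nuclear receptor–GAL4 proteins, then dosed for 24 h. Reporter mRNA was quantified by RT-PCR with fluorescent labelling and capillary electrophoresis; gain of signal was fitted relative to DMSO.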

[2] = molecular target: human RAR-related Orphan Receptor gamma (RORg), RORC (gene 6097) (UniProt P51449); test: ATG_RORg_TRANS: Attagene TRANS-FACTORIAL HepG2 Assay for human RAR-related Orphan Receptor gamma (RORg) (AID 2283011);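 for AC50: potency for induction of reporter transcripts above DMSO so activators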
Procedure, shortened: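 Reporter transcripts from a transfected RORg-GAL4 chimera in HepG2 cells were quantified 24 h after dosing by RT-PCR, 6-FAM labelling, HpaI digestion and capillary electrophoresis; increases over DMSO baseline were fitted.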

[3] = molecular target: human Retinoid X Receptor beta (RXRb), RXRB (gene 6257) (UniProt P28702); test: ATG_RXRb_TRANS: Attagene TRANS-FACTORIAL HepG2 Assay for human Retinoid X Receptor beta (RXRb) (AID 2283013)
Procedure, shortened: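 HepG2 cells transiently transfected with multiplexed reporter units driven by GAL4-UAS and exogenous chimeric NR-Gal4 proteins; treated 24 h. Reporter mRNA measured by RT-PCR, 6-FAM labelling and capillary electrophoresis; gain-of-signal fitted versus DMSO baseline.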

[4] = read-out: E-selectin (Homo sapiens) (UniProt P16581); test: BSK_3C_Eselectin: BioMAP Diversity Plus: 3C Assay for Eselectin Biomarker Activity (AID 2283015; active = hit-call score of the fitted dose curve at least 0.9, where 1 is the maximum; inactive = score below 0.9); conditions: primary human endothelial cells (HUVEC); actives raise or lower the signal
Procedure, shortened: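 E-selectin ELISA readout, fitted bidirectionally relative to DMSO, taken 24 h post-dosing in HUVEC cultures of the 3C system. Overt cytotoxicity tracked with sulforhodamine B staining of parallel wells.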

[5] = read-out: Interleukin-1 alpha (IL1a), IL1A (gene 3552); test: BSK_BE3C_IL1a: BioMAP Diversity Plus: BE3C Assay for Interleukin-1 alpha (IL1a) Biomarker Activity (AID 2283016; active = hit-call score of the fitted dose curve at least 0.9, where 1 is the maximum; inactive = score below 0.9); conditions: primary human bronchial epithelial cells; actives raise or lower the signal
Procedure, shortened: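 Human primary bronchial epithelial cells (BE3C system) were dosed with compound and IL-1a measured by ELISA 24 h later. Activity was fitted bidirectionally against DMSO baseline; cytotoxicity was tracked in parallel cultures by SRB total-protein staining.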

[6] = read-out: Human Leukocyte Antigen - DR isotype (HLADR), HLA-DRA (gene 3122); test: BSK_3C_HLADR: BioMAP Diversity Plus: 3C Assay for Human Leukocyte Antigen - DR isotype (HLADR) Biomarker Activity (AID 2283019; active = hit-call score of the fitted dose curve at least 0.9, where 1 is the maximum; inactive = score below 0.9); conditions: primary human endothelial cells (HUVEC); actives raise or lower the signal
Procedure, shortened: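 Bidirectional fitting against DMSO was applied to the HLA-DR ELISA signal from human umbilical vein endothelial cells, 24 h post-dose. Cytotoxicity came from parallel SRB total-protein staining; 3C proliferation was counted by SRB at 48 h.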

[7] = molecular target: Retinoic acid receptor RXR-alpha (Homo sapiens) (UniProt P19793); test: ATG_RXRa_TRANS: Attagene TRANS-FACTORIAL HepG2 Assay for human Retinoid X Receptor alpha (RXRa) (AID 2283012)
Procedure, shortened: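 HepG2 cells transiently transfected with multiplexed GAL4-UAS reporter units and chimeric NR-GAL4 fusions, dosed 24 h. Reporter mRNA measured by RT-PCR, FAM labelling, HpaI digestion and capillary electrophoresis; gain-of-signal fitted relative to DMSO baseline.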

[8] = molecular target: human Thyroid Receptor alpha (THRa1), THRA (gene 7067) (UniProt P10827); test: ATG_THRa1_TRANS: Attagene TRANS-FACTORIAL HepG2 Assay for human Thyroid Receptor alpha (THRa1) (AID 2283014)
Procedure, shortened: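 Transcripts from GAL4-UAS-driven reporters, measured after 24 h compound exposure by RT-PCR plus capillary electrophoresis of 6-FAM-labeled fragments, were fitted for gain of signal relative to DMSO. Cells: transiently transfected HepG2 expressing NR-Gal4 chimeras.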

[9] = read-out: Monocyte Chemoattractant Protein-1 (MCP1), CCL2 (gene 6347); test: BSK_3C_MCP1: BioMAP Diversity Plus: 3C Assay for Monocyte Chemoattractant Protein-1 (MCP1) Biomarker Activity (AID 2283017; active = hit-call score of the fitted dose curve at least 0.9, where 1 is the maximum; inactive = score below 0.9); conditions: primary human endothelial cells (HUVEC); actives raise or lower the signal
Procedure, shortened: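 MCP-1 was measured by ELISA 24 h after dosing in primary HUVEC 3C cultures and fitted in both directions relative to DMSO; cytotoxicity was checked by SRB total-protein staining in parallel wells.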

[10] = read-out: Monocyte Chemoattractant Protein-1 (MCP1), CCL2 (gene 6347); test: BSK_4H_MCP1: BioMAP Diversity Plus: 4H Assay for Monocyte Chemoattractant Protein-1 (MCP1) Biomarker Activity (AID 2283018; active = hit-call score of the fitted dose curve at least 0.9, where 1 is the maximum; inactive = score below 0.9); conditions: primary human endothelial cells (HUVEC); actives raise or lower the signal
Procedure, shortened: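 Human umbilical vein endothelial cells (4H system) dosed with chemical; MCP-1 measured by ELISA 24 h after dosing. Bidirectional curve fitting against DMSO negative control as baseline; parallel SRB total-protein staining tracks overt cytotoxicity.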

Measured: AC50

Chain of human Retinoid X Receptor beta (RXRb), RXRB (gene 6257) (P28702 whole entry, looked up, the tested form may be a part): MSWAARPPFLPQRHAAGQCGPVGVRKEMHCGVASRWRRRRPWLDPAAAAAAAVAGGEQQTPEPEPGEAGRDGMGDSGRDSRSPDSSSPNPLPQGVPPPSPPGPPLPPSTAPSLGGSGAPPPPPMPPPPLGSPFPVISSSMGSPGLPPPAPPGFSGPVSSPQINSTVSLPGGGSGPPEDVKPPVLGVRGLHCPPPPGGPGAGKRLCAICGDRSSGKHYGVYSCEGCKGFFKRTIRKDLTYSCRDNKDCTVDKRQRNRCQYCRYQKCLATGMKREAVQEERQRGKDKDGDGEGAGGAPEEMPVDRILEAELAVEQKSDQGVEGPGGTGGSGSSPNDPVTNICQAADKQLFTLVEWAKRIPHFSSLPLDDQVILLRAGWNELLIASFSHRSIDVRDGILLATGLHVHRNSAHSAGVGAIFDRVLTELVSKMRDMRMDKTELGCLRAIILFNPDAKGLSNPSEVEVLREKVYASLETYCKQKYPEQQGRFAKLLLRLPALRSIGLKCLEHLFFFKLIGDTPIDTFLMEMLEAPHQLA
Chain of human RAR-related Orphan Receptor beta (RORb), RORB (gene 6096) (Q92753 whole entry, looked up, the tested form may be a part): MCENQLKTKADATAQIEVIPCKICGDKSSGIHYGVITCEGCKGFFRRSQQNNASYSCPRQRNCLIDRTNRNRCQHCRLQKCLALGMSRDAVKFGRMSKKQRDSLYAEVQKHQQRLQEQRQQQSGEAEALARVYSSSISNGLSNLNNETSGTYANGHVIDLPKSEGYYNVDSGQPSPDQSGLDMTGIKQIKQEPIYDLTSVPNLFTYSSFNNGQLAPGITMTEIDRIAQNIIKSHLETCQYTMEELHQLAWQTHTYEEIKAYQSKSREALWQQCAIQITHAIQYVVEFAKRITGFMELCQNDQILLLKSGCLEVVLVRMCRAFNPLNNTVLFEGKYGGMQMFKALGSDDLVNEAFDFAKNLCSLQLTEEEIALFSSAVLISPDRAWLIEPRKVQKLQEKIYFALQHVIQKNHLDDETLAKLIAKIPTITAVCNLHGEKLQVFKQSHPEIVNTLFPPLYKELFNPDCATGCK
Chain of human Thyroid Receptor alpha (THRa1), THRA (gene 7067) (P10827 whole entry, looked up, the tested form may be a part): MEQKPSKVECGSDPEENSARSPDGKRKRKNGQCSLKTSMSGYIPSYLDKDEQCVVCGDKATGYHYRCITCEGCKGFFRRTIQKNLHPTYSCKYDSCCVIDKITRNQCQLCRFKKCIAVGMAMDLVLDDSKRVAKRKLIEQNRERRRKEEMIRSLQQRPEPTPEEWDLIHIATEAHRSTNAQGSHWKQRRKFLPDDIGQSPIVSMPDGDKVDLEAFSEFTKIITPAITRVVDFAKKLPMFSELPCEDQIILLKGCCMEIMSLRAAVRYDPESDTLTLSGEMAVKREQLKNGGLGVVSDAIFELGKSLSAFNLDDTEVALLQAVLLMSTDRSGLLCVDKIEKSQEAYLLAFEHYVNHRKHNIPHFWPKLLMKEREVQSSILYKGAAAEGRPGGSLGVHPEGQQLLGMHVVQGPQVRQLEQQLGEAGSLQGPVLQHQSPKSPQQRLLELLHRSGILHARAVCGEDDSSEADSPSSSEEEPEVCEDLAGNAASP
Chain of human RAR-related Orphan Receptor gamma (RORg), RORC (gene 6097) (P51449 whole entry, looked up, the tested form may be a part): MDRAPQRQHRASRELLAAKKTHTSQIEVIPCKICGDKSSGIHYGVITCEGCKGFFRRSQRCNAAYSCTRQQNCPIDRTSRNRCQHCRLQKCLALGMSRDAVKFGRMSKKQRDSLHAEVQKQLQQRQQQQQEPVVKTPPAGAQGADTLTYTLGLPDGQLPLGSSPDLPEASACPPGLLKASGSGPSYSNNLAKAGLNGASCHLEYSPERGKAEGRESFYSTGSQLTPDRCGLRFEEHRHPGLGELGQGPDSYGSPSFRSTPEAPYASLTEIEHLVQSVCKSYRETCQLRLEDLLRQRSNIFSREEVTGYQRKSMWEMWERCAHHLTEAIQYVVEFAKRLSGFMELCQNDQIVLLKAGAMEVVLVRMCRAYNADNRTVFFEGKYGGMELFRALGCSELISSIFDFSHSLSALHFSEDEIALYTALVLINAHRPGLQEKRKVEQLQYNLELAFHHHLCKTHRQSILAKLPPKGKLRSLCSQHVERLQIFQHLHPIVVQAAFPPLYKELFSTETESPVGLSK
Chain of E-selectin (Homo sapiens) (P16581 whole entry, looked up): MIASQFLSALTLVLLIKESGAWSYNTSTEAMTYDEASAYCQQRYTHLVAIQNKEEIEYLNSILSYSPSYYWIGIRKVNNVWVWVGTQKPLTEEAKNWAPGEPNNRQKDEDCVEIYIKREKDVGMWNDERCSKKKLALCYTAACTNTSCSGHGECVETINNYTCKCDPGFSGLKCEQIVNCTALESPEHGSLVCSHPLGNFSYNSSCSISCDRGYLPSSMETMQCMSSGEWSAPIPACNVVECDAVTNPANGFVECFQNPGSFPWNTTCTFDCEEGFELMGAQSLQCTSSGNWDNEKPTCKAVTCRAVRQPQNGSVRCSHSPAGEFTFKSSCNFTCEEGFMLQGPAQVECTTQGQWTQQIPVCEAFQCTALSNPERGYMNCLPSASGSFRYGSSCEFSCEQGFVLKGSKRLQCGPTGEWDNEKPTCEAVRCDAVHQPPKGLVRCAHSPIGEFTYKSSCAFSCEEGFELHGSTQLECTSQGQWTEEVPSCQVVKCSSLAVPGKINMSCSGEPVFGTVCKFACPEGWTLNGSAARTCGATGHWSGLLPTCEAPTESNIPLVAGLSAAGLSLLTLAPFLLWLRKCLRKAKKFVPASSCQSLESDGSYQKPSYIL
Chain of Retinoic acid receptor RXR-alpha (Homo sapiens) (P19793 whole entry, looked up, the tested form may be a part): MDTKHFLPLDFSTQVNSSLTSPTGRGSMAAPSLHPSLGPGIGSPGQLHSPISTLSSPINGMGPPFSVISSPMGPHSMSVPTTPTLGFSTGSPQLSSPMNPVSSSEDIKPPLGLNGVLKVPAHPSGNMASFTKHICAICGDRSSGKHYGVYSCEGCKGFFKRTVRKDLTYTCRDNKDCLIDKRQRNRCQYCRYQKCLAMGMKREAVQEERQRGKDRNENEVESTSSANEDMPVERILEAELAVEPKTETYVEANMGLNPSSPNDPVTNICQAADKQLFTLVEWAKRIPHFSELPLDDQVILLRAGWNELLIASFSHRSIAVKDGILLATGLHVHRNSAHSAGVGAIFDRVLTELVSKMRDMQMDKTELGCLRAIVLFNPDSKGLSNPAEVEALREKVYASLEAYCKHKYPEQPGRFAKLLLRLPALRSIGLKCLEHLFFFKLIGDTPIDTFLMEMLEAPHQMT

C=CC(=O)NCOCCCC
inactive: [1] | [2] | [3] | [4] | [5] | [6]

Cc1ccc2c(c1)CCCN2
inactive: [1] | [7] | [3]

CC12CCC(CC1)C(C)(C)O2
inactive: [1] | [2] | [3]

C=CC(=O)O[C@H]1C[C@@H]2CC[C@@]1(C)C2(C)C
inactive: [1] | [7] | [3] | [8]

CC=C(C)C(C)=O
active: [7] 100 µM | [3] 9.05 µM
inactive: [1] | [2] | [4] | [5] | [6]

C=C(C)C(=O)OCCOC(=O)C(=C)C
inactive: [1] | [7] | [3]

CCN1CN(CC)CN(CC)C1
active: [6] 20 µM
inactive: [1] | [2] | [7] | [4] | [5]

CCOC(=O)/C=C\C(=O)OCC
inactive: [1] | [2] | [7] | [4] | [5]
active: [6] 32.5 µM

N#CC1(N)CCCCC1
inactive: [1] | [7] | [3]

CC(C)c1cccc(C(C)C)c1N
active: [3] 71.2 µM | [6] 38.2 µM
not listed: [8]
inactive: all other assays above

C=C(C)[C@@H]1CC=C(C)CC1
inactive: [1] | [2] | [3]

COC(=O)CC(C)CCC=C(C)C (stereo not drawn)
inactive: [1] | [7] | [3]

COC(Cc1ccccc1)OC
inactive: [1] | [2] | [8]

CC(C)(O)Cc1ccccc1
inactive: [1] | [2] | [8]

CCCCCC(=O)OCC
inactive: [1] | [7] | [3]

CC(=O)c1ccccc1O
inactive: [1] | [7] | [3]

CCCC(C)C(=O)OCC (stereo not drawn)
inactive: [1] | [2] | [7] | [4] | [5] | [6]

O=C1CCCCC1C1CCCCC1 (stereo not drawn)
inactive: [1] | [7] | [3]

CC1C(C)(C)C2=C(C(=O)CCC2)C1(C)C (stereo not drawn)
inactive: [1] | [7]
active: [3] 87.6 µM

Nc1ccnc(=O)[nH]1
inactive: [1] | [2] | [3]

CC(=O)OC/C=C(/C)CCC=C(C)C
inactive: [1] | [7] | [3]

Cc1ccc([N+](=O)[O-])cc1N
active: [2] 25.7 µM
not listed: [7] | [9] | [10]
inactive: all other assays above

CC(C=O)c1ccccc1 (stereo not drawn)
inactive: [1] | [7] | [3]

CC(=O)OCc1ccccc1
inactive: [1] | [7] | [3]

OCCCc1ccccc1
inactive: [1] | [7] | [3]

CCCCNC(=S)NCCCC
inactive: [1] | [2] | [3] | [8]

CC(=O)C(C)C
inactive: [1] | [7]

CCOC(=O)C1=NOC(c2ccccc2)(c2ccccc2)C1
active: [5] 0.129 µM
not listed: [3] | [8] | [9]
inactive: all other assays above

O=C(O)c1cc(O)c2ccccc2c1O
inactive: [1] | [7] | [3] | [8]

C=C[C@@]1(C)CC(=O)[C@]2(O)[C@@]3(C)[C@@H](O)CCC(C)(C)[C@@H]3[C@H](O)[C@H](OC(C)=O)[C@@]2(C)O1
inactive: [1]
active: [7] 26.9 µM | [3] 3.64 µM | [8] 33.4 µM

CC(c1cc(C(C)(C)C)cc(C(C)(C)C)c1O)c1cc(C(C)(C)C)cc(C(C)(C)C)c1O
active: [3] 1.83 µM | [4] 1.21 µM
not listed: [2] | [9]
inactive: all other assays above

CC(=O)CC(=O)Nc1ccccc1C
inactive: [1] | [3]

CC(=O)CCC=C(C)C
inactive: [1] | [3] | [8]

Cc1c(Cl)cccc1Cl
inactive: [1] | [7] | [8]

O=C1CCCCCCCCCCC1
active: [3] 44.4 µM
not listed: [2] | [8] | [10]
inactive: all other assays above

CC/C=C\CCOC(=O)c1ccccc1O
inactive: [1] | [3] | [8] | [5]
active: [4] 32.9 µM | [6] 33.1 µM

CCCCCCOC(=O)CCCCC(=O)OCCCCCC
active: [3] 54.2 µM
not listed: [2] | [9]
inactive: all other assays above

O=C(O)CCC(=O)O
inactive: [1] | [3]

CCCCCC[C@@H](O)C/C=C\CCCCCCCC(=O)OCC(O)CO (stereo partly drawn)
active: [3] 85 µM
inactive: [1] | [7] | [8]

CC=CC(=O)OCC(C)C
inactive: [1] | [7] | [8]

CC(C)(c1ccccc1)c1ccc(Nc2ccc(C(C)(C)c3ccccc3)cc2)cc1
inactive: [1] | [3]

CCCCCCCCC(CO)CCCCCC (stereo not drawn)
active: [3] 21.9 µM
inactive: [1] | [7] | [4] | [5] | [6]

CCC(C)c1ccccc1 (stereo not drawn)
inactive: [1] | [3] | [8]

Cc1c(O)cccc1O
inactive: [1] | [4] | [5] | [9] | [6]

CCOc1ccc(NC(N)=O)cc1
inactive: [1] | [3] | [8]

CC1=CC=C(C(C)C)CC1
inactive: [1] | [7] | [3] | [4] | [5] | [6]

CCCCCCCC(=O)OCC(COC(=O)CCCCCCC)OC(=O)CCCCCCC
inactive: [1] | [8]

COC(=O)[C@H](Cc1ccccc1)NC(=O)[C@@H](N)CC(=O)O (H-Asp-Phe-OMe)
inactive: [1] | [8]
